Laboratory results reported in the supplement of paper PMC11219838.

Each compound was assayed on Caenorhabditis elegans L1 (N2) (assay: survival and reproduction score of C. elegans L1 (0: 0-10 living worms, 1: 11-20, 2: 21-50, 3: >50, 4: overgrown) (score 0-4); higher = more worms, less nematicidal, active = 1 or less; extreme values may be limits of the assay). Details: 60 µM; 6 days; temperature: 20 °C.
Summary of the method: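 After compound was pinned to 60 µM final (0.6% v/v DMSO) into wells with roughly 20 synchronized C. elegans N2 L1s and E. coli HB101 in liquid NGM, the sealed 96-well plates were shaken at 200 rpm for 6 days at 20 °C. Under a dissection microscope, survival and reproduction were graded ordinally by living worms per well. A grade of 0 stood for 0–10 worms and 4 for overgrown, starved wells; two biological replicates were averaged.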
In the case of Cc1ccc(-c2nc(-c3ccccc3Cl)no2)cc1, the “survival and reproduction score” value is reported as 4 (inactive). In the case of Brc1ccc(-c2noc(-c3ccc(Br)o3)n2)o1, the “survival and reproduction score” value is reported as 0.5 (active). COc1cccc(NC(=O)c2ccccc2-c2nc(-c3ccc(F)cc3)no2)c1 was tested, and the “survival and reproduction score” value was 4 (inactive). In the case of Brc1ccccc1-c1nc(-c2ccccn2)no1, the “survival and reproduction score” value is reported as 2 (inactive). In the case of Cc1c(C(=O)CSc2nnc(-c3ccccc3)o2)c2ccccc2n1C, the “survival and reproduction score” value is reported as 4 (inactive). Cc1cccc(-c2noc(-c3cccc(Br)c3)n2)c1 was tested, and the “survival and reproduction score” value was 4 (inactive). For Cc1cccc(OCc2nc(-c3ccccc3Cl)no2)c1, the “survival and reproduction score” value was 4 (inactive). For Clc1ccc(-c2noc(-c3ccc4c(c3)OCCO4)n2)cc1, the “survival and reproduction score” value was 4 (inactive). With Cc1ccc(-c2nc(-c3ccccc3Br)no2)cc1 the “survival and reproduction score” value was 4 (inactive). In the case of COc1ccc(C(=O)Nc2ccc(-c3nnc(SCc4ccccc4)o3)cc2)cc1, the “survival and reproduction score” value is reported as 4 (inactive). Cc1cc(OCc2nc(-c3ccccc3)no2)cc(C)c1Cl was tested, and the “survival and reproduction score” value was 4 (inactive). With O=C(NCc1cccnc1)c1ccccc1-c1nc(-c2ccccc2Cl)no1 the “survival and reproduction score” value was 4 (inactive). For COc1ccccc1-c1nnc(SCc2ccccc2C)o1, the “survival and reproduction score” value was 4 (inactive). In the case of O=C(CSc1nnc(-c2ccccc2)o1)Nc1cccc(F)c1, the “survival and reproduction score” value is reported as 4 (inactive). In the case of Cn1c(SCc2ccc(Cl)cc2)nnc1-c1ccco1, the “survival and reproduction score” value is reported as 4 (inactive). CCOc1cc(-c2nc(-c3ccccc3OC)no2)cc(OCC)c1OCC was tested, and the “survival and reproduction score” value was 4 (inactive). In the case of COc1cccc(-c2noc(COc3ccc(C)cc3)n2)c1, the “survival and reproduction score” value is reported as 4 (inactive). For O=C(CSc1nnc(-c2cccc3ccccc23)o1)c1ccc(F)cc1, the “survival and reproduction score” value was 4 (inactive). CCCc1ccc(-c2ccc(-c3nc(-c4ccccn4)no3)cc2)cc1 was tested, and the “survival and reproduction score” value was 4 (inactive). COc1ccc(-c2nnc(SCc3ccccc3)o2)cc1 was tested, and the “survival and reproduction score” value was 4 (inactive). In the case of CC(=O)Nc1c(C)ccc(CNC(=O)CSc2nnc(-c3ccc(C(C)(C)C)cc3)o2)c1C, the “survival and reproduction score” value is reported as 4 (inactive). In the case of Cc1ccc(C(=O)Nc2ccccc2-c2nc(-c3cccnc3)no2)cc1C, the “survival and reproduction score” value is reported as 4 (inactive). For CCCc1ccc(-c2nc(-c3cccnc3)no2)cc1, the “survival and reproduction score” value was 0 (active). In the case of Cc1cc(OCc2nc(-c3ccncc3)no2)cc(C)c1Cl, the “survival and reproduction score” value is reported as 4 (inactive). For Brc1ccc(-c2nc(-c3ccccc3)no2)cc1, the “survival and reproduction score” value was 0 (active). For Cc1cccc(OC(C)c2nc(-c3cccnc3)no2)c1 (stereo not drawn), the “survival and reproduction score” value was 4 (inactive). For CC(C)C(=O)Nc1ccccc1-c1nc(-c2ccccc2)no1, the “survival and reproduction score” value was 4 (inactive). Cc1cccc(-c2noc(-c3ccccc3Cl)n2)c1 was tested, and the “survival and reproduction score” value was 4 (inactive). In the case of Nc1nc(CSc2nnc(-c3ccccc3)o2)cs1, the “survival and reproduction score” value is reported as 4 (inactive). In the case of CCOc1ccccc1-c1nnc(SCC(=O)Nc2nccs2)o1, the “survival and reproduction score” value is reported as 4 (inactive). In the case of CC(Oc1ccc(C(C)(C)C)cc1)c1nc(-c2ccncc2)no1 (stereo not drawn), the “survival and reproduction score” value is reported as 4 (inactive). In the case of CNC(=O)c1ccccc1-c1nc(-c2ccc(F)cc2)no1, the “survival and reproduction score” value is reported as 4 (inactive). With COc1ccc(-c2nnc(SCc3ccc(C#N)cc3)o2)cc1 the “survival and reproduction score” value was 4 (inactive). In the case of O=C(CSc1nnc(-c2ccccc2)o1)c1ccc(Br)cc1, the “survival and reproduction score” value is reported as 4 (inactive). With CCCOc1ccc(-c2nc(-c3ccncc3)no2)cc1 the “survival and reproduction score” value was 0 (active). Cc1ccc(-c2nc(-c3ccc4c(c3)OCO4)no2)cc1 was tested, and the “survival and reproduction score” value was 4 (inactive). For Cc1ccc(-c2nnc(SCC(=O)Nc3cc(C)ccc3C)o2)cc1, the “survival and reproduction score” value was 4 (inactive). With CC(C)CCC(=O)Nc1ccccc1-c1nc(-c2ccccn2)no1 the “survival and reproduction score” value was 2 (inactive).
